Assay results taken from PubChem BioAssay (NCI).
About 79,000 compounds went through this panel and 15% of them were active in at least one assay; those are over-represented in the sample as a whole. Rule as the data show it: active = growth inhibition above about 70%; inactive = the rest. Where a SMILES comes first, the peptide text is derived from it. The star is where a group is joined. Boc = CC(C)(C)OC(=O)*

Columns and labels:
[1] = NCI Yeast Anticancer Drug Screen. Data for the rad50 strain (AID 155);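 also: 0% = growth of vehicle-only cultures of the same strain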; conditions: S. cerevisiae rad50 strain growth inhibition; at 50.0 µM; active compounds read high
Procedure, shortened: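 Inhibition values express reduced yeast growth in compound-treated cultures relative to vehicle-treated controls.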

[2] = NCI Yeast Anticancer Drug Screen. Data for the mec2-1 strain (AID 157); conditions: S. cerevisiae mec2-1 strain, at 50.0 µM, active compounds read high
Procedure, shortened: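 Test agents were screened against the mec2-1 yeast strain, with defined DNA repair or cell cycle alteration. Growth was scored as inhibition against vehicle-only controls.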

[3] = NCI Yeast Anticancer Drug Screen. Data for the sgs1 mgt1 strain (AID 161);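 also: 0% = growth of cultures given vehicle only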; conditions: S. cerevisiae sgs1 mgt1 strain, at 50.0 µM, active compounds read high
Procedure, shortened: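 Inhibition of yeast growth, normalised to vehicle-treated controls, is reported for a strain bearing genetic alterations in DNA damage repair.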

[4] = NCI Yeast Anticancer Drug Screen. Data for the cln2 rad14 strain (AID 165);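 also: 0% = growth equal to vehicle treated cultures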; conditions: S. cerevisiae cln2 rad14 strain, at 50.0 µM, active compounds read high
Procedure, shortened: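 Growth of compound-exposed yeast (cln2 rad14 genotype) measured and expressed as inhibition relative to vehicle.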

[5] = NCI Yeast Anticancer Drug Screen. Data for the bub3 strain (AID 167); conditions: S. cerevisiae bub3 mutant strain, at 50.0 µM, active compounds read high
Procedure, shortened: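 Steps: expose the mutant yeast strain to compound; grow alongside vehicle-treated cultures; measure growth; express inhibition against the vehicle cultures.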

[6] = NCI Yeast Anticancer Drug Screen. Data for the mlh1 rad18 strain (AID 175); conditions: S. cerevisiae mlh1 rad18 strain growth inhibition; at 50.0 µM; active compounds read high
Procedure, shortened: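 In this whole-cell yeast screen, a strain with altered DNA damage repair is challenged with compound, and its growth is measured against matched vehicle-treated controls.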

Measured: growth inhibition

CCCCc1noc(N)c1SCC
inactive: [1] 5.45% | [2] 9.5% | [3] 1.2% | [4] -39.6% | [5] -9.2% | [6] 3.7%

CCCCCCCCNCC(=O)O
inactive: [1] -20% | [2] -21.6% | [3] -5.35% | [4] 3.05% | [5] -13.1% | [6] -12.9%

COc1cc(C(=O)O)c([N+](=O)[O-])c(OC)c1OC
inactive: [1] -12.3% | [2] -6.35% | [3] -18.1% | [4] -11.2% | [5] -29.9% | [6] -7.5%

COC(CCCl)c1ccccc1 (stereo not given)
inactive: [1] 1.2% | [2] -21.2% | [3] -9.8% | [4] 8.25% | [5] -12.7% | [6] 6.9%

O=C(c1ccc(-c2ccccc2)cc1)N(C(=O)c1cc(N2CCOCC2)ccn1)c1ccc([N+](=O)[O-])cc1
inactive: [1] 43% | [2] 17.8% | [3] 45.8% | [4] 22.9% | [5] -5.6% | [6] 8.6%

O=C1NC(=O)C(c2ccc3c(c2)OCO3)N1 (stereo not given)
inactive: [1] -3.25% | [2] -10.6% | [3] -6% | [4] -30.9% | [5] -23.3% | [6] 7.05%

O=C1CSC(c2cccc([N+](=O)[O-])c2)N1c1ccc(-n2c(-c3ccccc3)nc3ccccc3c2=O)cc1 (stereo not given)
inactive: [1] -10.8% | [2] -17.1% | [3] 11.9% | [4] -6.8% | [5] 34% | [6] 7.25%

COc1cc(C2c3cc4c(cc3OC(O)C2C)OCO4)cc(OC)c1OC (stereo not given)
inactive: [1] -11.9% | [2] 4.85% | [3] 11.7% | [4] -46.6% | [5] 16.1% | [6] -4.15%

CSC(=O)/C=C1\SS/C(=C\C(=O)SC)S1
inactive: [1] -10% | [2] -10.4% | [3] -13.1% | [4] -5% | [5] -11.2% | [6] -16.1%

CCN(CC)C(=O)Cn1c(C)cc2ccccc21
inactive: [1] -18.1% | [2] -18.1% | [3] 7.9% | [4] -2.75% | [5] 8% | [6] -13.6%

CCOC(=O)CC(=O)c1ccccc1SC
inactive: [1] 13.2% | [2] -1.55% | [3] -6.1% | [4] 4.4% | [5] -1.45% | [6] 17.4%

COC1(OC)C(Cl)=C(Cl)C2C1C1(Cl)C(Cl)=C(Cl)C2(Cl)C1(OC)OC (stereo not given)
inactive: [1] 39.9% | [2] 10.1% | [3] 1.7% | [4] 13.6% | [5] 2.2% | [6] 5.3%

CN(C)c1ccc(N=Nc2ccc3nc[nH]c3c2)cc1
inactive: [1] -3.15% | [2] 6.65% | [3] 42% | [4] -6.1% | [5] -3.3% | [6] 26.5%

O=C1CCCC2=C(N1)C(=O)C=CC2=O
inactive: [1] -2.55% | [2] 20.9% | [3] 17.1% | [4] 39.5% | [5] -0.2% | [6] -20.9%

C1=NCCCCCCCN=Cc2ccccc2NCCNc2ccccc21
inactive: [1] 29.1% | [2] 23.8% | [3] 20.4% | [4] 32.4% | [5] 38.3% | [6] 44.6%

CCCCCCCCCCCCCCCC1CCCC2CCCCC12 (stereo not given)
inactive: [1] -9.05% | [2] 9.25% | [3] 9.5% | [4] -5.85% | [5] 12.6% | [6] -26.4%

O=C1CC(C2(O)C(=O)Nc3ccc([N+](=O)[O-])cc32)c2ccccc21 (stereo not given)
inactive: [1] -22% | [2] -19.1% | [3] -9.65% | [4] -5.4% | [5] 11.2% | [6] -39.4%

Cc1cn(CCCn2cnc3c(N)ncnc32)c(=O)[nH]c1=O
inactive: [1] -12.7% | [2] -31.6% | [3] -9.55% | [4] -6.6% | [5] -31.4% | [6] -2.9%

CNC(=O)CNC(=O)C(NC(=O)CNC(=O)C1CCCN1C(=O)C(C)NC(=O)C(NC(=O)OC(C)(C)C)C(C)C)C(C)C (stereo not given) (Boc-VAPGVG-NHMe; configuration not given here)
inactive: [1] -12.9% | [2] -23.6% | [3] -11.8% | [4] -11% | [5] -16.2% | [6] -18.2%

CNc1cc(S(=O)(=O)O)ccc1C
inactive: [1] 1.45% | [2] -4.45% | [3] -2.6% | [4] 3.9% | [5] 10.6% | [6] -5.05%

O=C(OCCCCCCCCOC(=O)c1ccc([N+](=O)[O-])cc1)c1ccc([N+](=O)[O-])cc1
inactive: [1] 14.6% | [2] 2.15% | [3] 12.2% | [4] 4.1% | [5] -5.4% | [6] 5.9%

C[C@@H](CO)OCOCc1ccccc1
inactive: [1] 7.5% | [2] -1.25% | [3] 4% | [4] 18.5% | [5] 7.3% | [6] 19.5%

COc1cc2c(cc1OC)C1(CCCl)C3CC4C(=CCOC5CC(=O)N2C1C54)CN3C(=O)Cc1ccccc1 (stereo not given)
inactive: [1] 40.2% | [2] 4.95% | [3] 16.4% | [4] 11.2% | [5] 5.9% | [6] 23.6%

C=CS(=O)(=O)CCCCCCCCCCCCCC
inactive: [1] 28.1% | [2] 27.6% | [3] 28.9% | [4] 2.1% | [5] -5% | [6] 29.5%

COC(=O)C(CCC1(C)OCCO1)=[N+]=[N-]
inactive: [1] -7.05% | [2] 0.95% | [3] -15.1% | [4] 2.85% | [5] -19.1% | [6] -16%

CCCCCOC(c1cc2c(cc1Br)OCO2)C(C)Br (stereo not given)
inactive: [1] 8.9% | [2] 22.1% | [3] 10.8% | [4] 19.4% | [5] 22.8% | [6] 13.5%

N#C/C(=C\Nc1ccccn1)C(=O)c1ccco1
inactive: [1] 6.85% | [2] -19.8% | [3] -19.6% | [4] -0.5% | [5] -55.9% | [6] -3.05%

O=C(O)/C=C/c1c2ccc(=O)c(O)c-2oc2c(O)c(O)ccc12
inactive: [1] 36.4% | [2] 24.4% | [3] 13.9% | [4] -23.9% | [5] 10.2% | [6] 44.8%

COC(=O)N1CCc2c([nH]oc2=O)C1
inactive: [1] -6.75% | [2] -5.4% | [3] -4.5% | [4] -13.4% | [5] -0.8% | [6] -3.75%

NNC(=O)c1ccc(-c2ccc[nH]2)[nH]1
inactive: [1] 10.7% | [2] 0.7% | [3] -20.9% | [4] -75.5% | [5] -14.4% | [6] 5%

Nc1ccc2c(c1)Cc1c-2cc(Cl)c(N)c1Cl
inactive: [1] 8.85% | [2] -0.65% | [3] -18.8% | [4] 6.5% | [5] 13.8% | [6] 6.2%

COc1cc(C(CC(=O)O)CC(=O)O)cc(OC)c1OC
inactive: [1] -2.45% | [2] -8.8% | [3] 25.4% | [4] 7.05% | [5] 15.6% | [6] 12.6%

O=C(COc1ccccc1Cl)N1N=C(c2ccc(Cl)cc2)CC1(O)c1ccccc1 (stereo not given)
inactive: [1] -17.9% | [2] -7.2% | [3] -43.2% | [4] -0.85% | [5] -25.8% | [6] -16.9%

C(=N/NC(=N/N=C/c1ccccc1)N/N=C/c1ccccc1)/c1ccccc1
inactive: [1] 28.8% | [2] 23.1% | [3] 46.6% | [4] 28.3% | [5] 5.65% | [6] 24.1%

c1ccc(B2OC(c3ccccc3)=C(c3ccccc3)O2)cc1
inactive: [1] 1.45% | [2] -0.25% | [3] 17.9% | [4] 11.8% | [5] -0.45% | [6] 13.3%

CN1CCCS/C1=C1/SC(=S)N(c2ccccc2)C1=O
inactive: [1] -16.8% | [2] 13.8% | [3] -5.85% | [4] -5.75% | [5] -28.1% | [6] -17.4%

COc1ccc2c(c1)CCC1C2CCC2(C)C(=O)C(n3cnc4c(SC)ncnc43)CC12 (stereo not given)
inactive: [1] 42.3% | [2] 19.6% | [3] 58.4% | [4] 29.1% | [5] 25.2% | [6] 46.9%

CCOC1(NC(=O)N(C)C)C2CCCC21 (stereo not given)
inactive: [1] 3.4% | [2] -4.15% | [3] -0.1% | [4] -29.9% | [5] 2.1% | [6] -6.5%

NC1=C(O)C(=O)C(c2ccc(C3OC(N)=C(O)C3=O)cc2)O1 (stereo not given)
inactive: [1] -8.15% | [2] -17.6% | [3] -18.6% | [4] -0.3% | [5] -27.6% | [6] -3.5%

CN(NC(=O)Nc1cccc2ccccc12)c1ccccc1
inactive: [1] -4.7% | [2] -16.2% | [3] 14.7% | [4] -63.8% | [5] 1.65% | [6] -6.85%
